Source: the supplement of paper PMC10849652
The full data set covers some 7,900 targets. This sample favours those with a hit. About 0.6% of all pairs of compound and target were hits. A number with no mark means an inactive call.

Columns and labels:
Test in all cases: log2 fold change, soluble protein after heating vs DMSO (PISA); higher = thermal stabilisation; K562 cells, 10 uM, 30 min; active = over 0.2 and 3.5 SD of the protein, either way, in both replicates (recomputed)
[1] = compound: NC(=O)Nc1cc(-c2cccc(F)c2)sc1C(=O)N[C@H]1CCCNC1
How it was run: (§1)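 K562 cells at 2×10^6 cells/mL were treated for 30 min with 10 μM compound, and aliquots were heated for 3 min over 48°C-58°C before pooling. Extraction used PBS with 0.5% NP-40 at 4°C, and soluble protein was the supernatant after 21,000xg for 90 min, measured by TMTpro 16plex LC-MS/MS with channel sums equalised. Thermal stability values, relative to control samples and from duplicates, are log2 fold changes.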

[2] = compound: NC(=O)c1cnc(N[C@@H]2CCCC[C@@H]2N)nc1Nc1cccc(-n2nccn2)c1
How it was run: as §1

[3] = compound: NC1(c2ccc(-c3nc4ccn5c(=O)[nH]nc5c4cc3-c3ccccc3)cc2)CCC1
How it was run: as §1

[4] = compound: NCC(=O)Nc1ccc(-n2nc(C(F)(F)F)cc2-c2ccc3c(ccc4ccccc43)c2)cc1
How it was run: as §1

entinostat = compound: Nc1ccccc1NC(=O)c1ccc(CNC(=O)OCc2cccnc2)cc1 [entinostat]
How it was run: as §1

vorinostat = compound: O=C(CCCCCCC(=O)Nc1ccccc1)NO [vorinostat]
How it was run: as §1

citarinostat = compound: O=C(CCCCCCNC(=O)c1cnc(N(c2ccccc2)c2ccccc2Cl)nc1)NO [citarinostat]
How it was run: as §1

silmitasertib = compound: O=C(O)c1ccc2c(c1)nc(Nc1cccc(Cl)c1)c1ccncc12 [silmitasertib]
How it was run: as §1

[5] = compound: O=C1NC(=O)C(c2cnc3ccccn23)=C1c1cn2c3c(cc(F)cc13)CN(C(=O)N1CCCCC1)CC2
How it was run: as §1

[6] = compound: c1cc(OCCN2CCCCC2)cc(-c2n[nH]c3ccc(-c4nnc[nH]4)cc23)c1
How it was run: as §1

entospletinib = compound: c1cn2cc(-c3ccc4cn[nH]c4c3)nc(Nc3ccc(N4CCOCC4)cc3)c2n1 [entospletinib]
How it was run: as §1

Sequence of UniProt Q9UBY8 (Q9UBY8 whole entry, looked up): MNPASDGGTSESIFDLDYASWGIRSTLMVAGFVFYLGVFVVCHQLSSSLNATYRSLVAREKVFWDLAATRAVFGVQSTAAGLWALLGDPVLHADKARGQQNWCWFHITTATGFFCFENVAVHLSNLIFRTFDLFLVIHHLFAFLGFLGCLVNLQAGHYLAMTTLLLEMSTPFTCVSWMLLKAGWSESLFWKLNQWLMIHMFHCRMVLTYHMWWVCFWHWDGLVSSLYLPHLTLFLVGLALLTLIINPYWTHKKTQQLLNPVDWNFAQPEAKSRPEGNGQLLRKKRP
Sequence of UniProt Q9Y2V0 (Q9Y2V0 whole entry, looked up): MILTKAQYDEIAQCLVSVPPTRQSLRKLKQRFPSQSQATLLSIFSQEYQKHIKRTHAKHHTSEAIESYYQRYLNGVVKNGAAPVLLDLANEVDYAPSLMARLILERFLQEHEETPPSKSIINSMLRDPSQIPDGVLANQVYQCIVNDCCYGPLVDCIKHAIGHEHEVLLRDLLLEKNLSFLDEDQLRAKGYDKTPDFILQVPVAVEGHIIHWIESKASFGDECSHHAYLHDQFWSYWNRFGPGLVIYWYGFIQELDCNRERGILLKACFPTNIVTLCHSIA
Sequence of UniProt P86791 (P86791 whole entry, looked up): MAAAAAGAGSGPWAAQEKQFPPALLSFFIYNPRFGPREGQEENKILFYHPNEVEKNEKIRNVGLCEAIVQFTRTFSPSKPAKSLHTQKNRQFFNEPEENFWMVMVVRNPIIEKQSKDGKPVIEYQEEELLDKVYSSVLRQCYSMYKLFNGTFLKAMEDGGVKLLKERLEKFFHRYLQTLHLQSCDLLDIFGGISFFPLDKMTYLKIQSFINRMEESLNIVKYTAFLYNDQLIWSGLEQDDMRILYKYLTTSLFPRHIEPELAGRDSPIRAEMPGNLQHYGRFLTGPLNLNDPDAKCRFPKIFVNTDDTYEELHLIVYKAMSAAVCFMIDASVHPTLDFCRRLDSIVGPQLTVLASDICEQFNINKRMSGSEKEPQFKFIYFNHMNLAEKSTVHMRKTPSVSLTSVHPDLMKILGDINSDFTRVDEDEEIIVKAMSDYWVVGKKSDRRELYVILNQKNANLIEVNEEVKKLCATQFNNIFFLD
Sequence of UniProt P48509 (P48509 whole entry, looked up): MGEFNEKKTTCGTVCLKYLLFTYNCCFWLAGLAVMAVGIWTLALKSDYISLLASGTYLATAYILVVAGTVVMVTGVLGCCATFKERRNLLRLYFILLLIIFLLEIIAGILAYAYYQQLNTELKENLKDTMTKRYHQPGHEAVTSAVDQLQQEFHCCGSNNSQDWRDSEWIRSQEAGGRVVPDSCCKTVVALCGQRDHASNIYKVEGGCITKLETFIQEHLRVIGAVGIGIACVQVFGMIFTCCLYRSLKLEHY
Sequence of UniProt Q9HAW4 (Q9HAW4 whole entry, looked up): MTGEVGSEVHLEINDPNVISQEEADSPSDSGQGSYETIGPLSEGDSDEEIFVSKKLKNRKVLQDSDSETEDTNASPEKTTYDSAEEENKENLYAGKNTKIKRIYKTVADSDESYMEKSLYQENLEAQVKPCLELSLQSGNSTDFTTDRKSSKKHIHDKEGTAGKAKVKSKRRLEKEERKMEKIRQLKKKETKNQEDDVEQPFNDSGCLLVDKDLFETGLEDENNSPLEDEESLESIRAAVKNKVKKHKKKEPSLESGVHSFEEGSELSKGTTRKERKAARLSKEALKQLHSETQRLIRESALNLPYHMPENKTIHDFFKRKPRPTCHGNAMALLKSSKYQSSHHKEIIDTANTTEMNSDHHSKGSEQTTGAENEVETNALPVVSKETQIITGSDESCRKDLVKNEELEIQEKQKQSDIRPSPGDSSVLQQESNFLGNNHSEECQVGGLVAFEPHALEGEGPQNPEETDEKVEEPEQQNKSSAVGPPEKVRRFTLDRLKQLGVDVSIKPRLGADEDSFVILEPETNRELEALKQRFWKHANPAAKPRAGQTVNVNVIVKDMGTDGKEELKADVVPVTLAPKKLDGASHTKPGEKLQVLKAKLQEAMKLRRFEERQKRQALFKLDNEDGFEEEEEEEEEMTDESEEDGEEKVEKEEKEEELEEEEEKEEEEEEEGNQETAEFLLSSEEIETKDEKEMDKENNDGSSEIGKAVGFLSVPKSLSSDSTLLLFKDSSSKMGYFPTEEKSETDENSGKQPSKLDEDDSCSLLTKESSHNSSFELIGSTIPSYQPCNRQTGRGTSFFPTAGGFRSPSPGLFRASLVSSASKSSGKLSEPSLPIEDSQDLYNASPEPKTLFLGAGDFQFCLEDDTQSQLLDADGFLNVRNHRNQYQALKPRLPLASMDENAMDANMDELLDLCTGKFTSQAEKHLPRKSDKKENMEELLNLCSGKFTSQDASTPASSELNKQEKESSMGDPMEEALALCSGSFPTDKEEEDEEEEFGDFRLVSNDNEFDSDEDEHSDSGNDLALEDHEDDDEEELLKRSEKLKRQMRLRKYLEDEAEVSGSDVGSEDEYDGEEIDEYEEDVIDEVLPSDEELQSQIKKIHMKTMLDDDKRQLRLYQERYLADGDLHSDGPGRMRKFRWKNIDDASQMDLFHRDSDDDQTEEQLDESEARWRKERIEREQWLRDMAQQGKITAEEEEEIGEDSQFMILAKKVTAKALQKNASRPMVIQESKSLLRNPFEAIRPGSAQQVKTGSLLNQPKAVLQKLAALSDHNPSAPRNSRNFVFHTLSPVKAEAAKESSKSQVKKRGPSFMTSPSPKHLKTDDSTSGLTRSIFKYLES
Sequence of UniProt Q9Y6K0 (Q9Y6K0 whole entry, looked up): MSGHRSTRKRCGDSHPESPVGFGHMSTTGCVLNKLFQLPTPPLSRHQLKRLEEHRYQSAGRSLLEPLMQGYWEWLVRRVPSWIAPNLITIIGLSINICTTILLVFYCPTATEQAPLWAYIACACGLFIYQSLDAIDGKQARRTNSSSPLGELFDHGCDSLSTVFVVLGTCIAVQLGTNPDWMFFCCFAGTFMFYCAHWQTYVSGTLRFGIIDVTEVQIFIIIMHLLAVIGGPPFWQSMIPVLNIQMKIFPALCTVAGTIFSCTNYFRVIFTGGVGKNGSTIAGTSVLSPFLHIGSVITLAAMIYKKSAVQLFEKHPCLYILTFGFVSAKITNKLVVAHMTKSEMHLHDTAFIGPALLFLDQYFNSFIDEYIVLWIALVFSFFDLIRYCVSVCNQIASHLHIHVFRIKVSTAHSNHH
Sequence of UniProt P67870 (P67870 whole entry, looked up): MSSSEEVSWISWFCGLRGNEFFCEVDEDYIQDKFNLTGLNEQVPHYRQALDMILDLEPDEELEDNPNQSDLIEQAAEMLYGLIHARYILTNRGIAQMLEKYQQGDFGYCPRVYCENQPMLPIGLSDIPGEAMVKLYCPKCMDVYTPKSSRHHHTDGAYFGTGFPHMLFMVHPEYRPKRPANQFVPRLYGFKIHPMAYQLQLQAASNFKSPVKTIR
Sequence of UniProt Q5T6V5 (Q5T6V5 whole entry, looked up): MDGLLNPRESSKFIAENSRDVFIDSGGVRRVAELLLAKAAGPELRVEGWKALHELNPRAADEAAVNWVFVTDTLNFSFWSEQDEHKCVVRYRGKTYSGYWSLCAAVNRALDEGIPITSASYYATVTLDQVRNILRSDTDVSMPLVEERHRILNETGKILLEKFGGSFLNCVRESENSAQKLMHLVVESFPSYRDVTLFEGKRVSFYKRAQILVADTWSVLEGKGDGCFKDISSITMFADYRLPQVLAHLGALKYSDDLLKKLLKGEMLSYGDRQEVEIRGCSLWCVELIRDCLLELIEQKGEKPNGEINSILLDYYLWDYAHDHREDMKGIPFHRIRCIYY
Sequence of UniProt P41240 (P41240 whole entry, looked up): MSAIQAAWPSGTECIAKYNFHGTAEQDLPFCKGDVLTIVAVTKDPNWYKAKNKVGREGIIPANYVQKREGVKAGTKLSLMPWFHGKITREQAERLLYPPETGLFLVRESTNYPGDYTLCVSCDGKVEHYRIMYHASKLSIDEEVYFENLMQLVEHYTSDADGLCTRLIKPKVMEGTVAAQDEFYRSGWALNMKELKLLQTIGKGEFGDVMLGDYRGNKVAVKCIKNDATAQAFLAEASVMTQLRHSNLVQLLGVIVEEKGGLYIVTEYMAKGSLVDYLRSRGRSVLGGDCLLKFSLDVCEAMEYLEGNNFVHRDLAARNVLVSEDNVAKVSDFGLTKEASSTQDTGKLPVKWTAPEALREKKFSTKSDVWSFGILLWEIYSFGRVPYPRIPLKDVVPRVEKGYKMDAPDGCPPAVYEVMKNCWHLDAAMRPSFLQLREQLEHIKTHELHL
Sequence of UniProt Q7KZN9 (Q7KZN9 whole entry, looked up): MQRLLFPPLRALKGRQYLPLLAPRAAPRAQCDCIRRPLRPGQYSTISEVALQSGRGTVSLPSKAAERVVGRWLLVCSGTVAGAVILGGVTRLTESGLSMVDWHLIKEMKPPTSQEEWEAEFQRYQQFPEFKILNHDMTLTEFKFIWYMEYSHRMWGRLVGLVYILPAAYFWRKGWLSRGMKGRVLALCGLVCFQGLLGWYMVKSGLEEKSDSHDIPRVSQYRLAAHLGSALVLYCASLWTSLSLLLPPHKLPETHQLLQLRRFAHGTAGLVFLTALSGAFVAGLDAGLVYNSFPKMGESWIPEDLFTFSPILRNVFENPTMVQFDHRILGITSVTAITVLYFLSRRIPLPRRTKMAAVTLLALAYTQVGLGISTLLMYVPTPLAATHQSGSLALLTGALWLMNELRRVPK
Sequence of UniProt P42574 (P42574 whole entry, looked up): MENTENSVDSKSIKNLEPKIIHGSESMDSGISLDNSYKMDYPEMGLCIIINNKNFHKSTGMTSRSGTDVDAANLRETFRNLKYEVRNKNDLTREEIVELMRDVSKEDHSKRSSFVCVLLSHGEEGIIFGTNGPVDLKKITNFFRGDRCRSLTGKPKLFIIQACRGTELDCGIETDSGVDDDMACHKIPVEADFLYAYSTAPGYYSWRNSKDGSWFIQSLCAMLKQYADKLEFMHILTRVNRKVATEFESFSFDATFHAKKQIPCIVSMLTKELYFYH
Sequence of UniProt Q8NHZ8 (Q8NHZ8 whole entry, looked up): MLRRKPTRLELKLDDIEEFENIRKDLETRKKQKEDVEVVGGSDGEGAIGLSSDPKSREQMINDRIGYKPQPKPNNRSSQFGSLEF

| Target | log2 fold change [1] | log2 fold change [2] | log2 fold change [3] | log2 fold change [4] | log2 fold change (entinostat) | log2 fold change (vorinostat) | log2 fold change (citarinostat) | log2 fold change (silmitasertib) | log2 fold change [5] | log2 fold change [6] | log2 fold change (entospletinib) |
| --- | --- | --- | --- | --- | --- | --- | --- | --- | --- | --- | --- |
| COX15 (UniProt Q7KZN9) | 0.003 | -0.009 | -0.043 | -0.013 | 0.004 | -0.017 | 0.048 | 0.022 | 0.028 | -0.064 | -0.169 |
| CEPT1 (UniProt Q9Y6K0) | -0.065 | -0.101 | -0.215 | -0.156 | 0.065 | -0.078 | -0.023 | -0.014 | -0.054 | -0.085 | 0.033 |
| CD55 isoform 7 (UniProt P08174) | -0.048 | 0.028 | 0.128 | 0.108 | 0.018 | -0.044 | 0.009 | -0.006 | -0.043 | -0.047 | -0.006 |
| CDC26 (UniProt Q8NHZ8) | 0.034 | 0.352 | 0.152 | 0.704 (active) | 0.097 | 0.019 | -0.025 | -0.003 | 0.007 | -0.003 | 0.023 |
| COX20 isoform 2 (UniProt Q5RI15) | -0.02 | -0.016 | 0.363 (active) | -0.029 | -0.036 | -0.116 | 0.027 | -0.034 | -0.004 | 0.016 | -0.022 |
| CD53 (UniProt P19397) | -0.15 | 0.196 | 0.133 | 0.014 | -0.044 | -0.219 | 0.013 | -0.046 | -0.037 | -0.12 | 0.073 |
| C4A (UniProt P0C0L4) | -0.024 | -0.016 | -0.129 | 0 | 0.021 | 0.265 | -0.071 | 0.059 | 0.038 | 0.146 | 0.149 |
| CPSF1 (UniProt Q10570) | 0.024 | 0.069 | 0.059 | 0.006 | -0.023 | 0.012 | -0.025 | 0.052 | 0.099 | -0.139 | 0.037 |
| CSNK2B (UniProt P67870) | -0.017 | 0 | 0.006 | 0.084 | -0.008 | 0.021 | 0.036 | 0.377 (active) | -0.011 | -0.02 | 0.077 |
| CIT isoform 4 (UniProt O14578) | -0.072 | -0.101 | -0.108 | 0 | 0.025 | 0.041 | -0.222 | 0.049 | 0.049 | 0.293 | -0.168 |
| CASC3 (UniProt O15234) | 0.015 | 0.238 | -0.01 | 0.001 | -0.039 | -0.072 | 0 | 0.054 | 0.24 | -0.133 | 0.485 (active) |
| CASP3 (UniProt P42574) | 0.051 | 0.053 | 0.075 | 0.043 | -0.029 | 0 | -0.043 | -0.057 | 0.018 | -0.051 | 0.044 |
| COCH (UniProt O43405) | 0.024 | -0.014 | 0.035 | 0.13 | 0.123 | -0.122 | -0.084 | 0.072 | 0.055 | -0.149 | -0.012 |
| CNTN4 (UniProt Q8IWV2) | 0.016 | -0.056 | 0.614 | -0.085 | -0.106 | 0.017 | 0.141 | -0.197 | -0.18 | 0.088 | -0.148 |
| C9orf64 (UniProt Q5T6V5) | 0 | -0.155 | -0.338 | -0.02 | 0.088 | 0.167 | 0.064 | 0.037 | 0.012 | -0.106 | 0.009 |
| CSK (UniProt P41240) | 0.318 (active) | -0.084 | -0.156 | -0.083 | 0.006 | 0.023 | 0.03 | 0.046 | -0.048 | -0.014 | 0.013 |
| COQ9 (UniProt O75208) | 0.02 | -0.002 | -0.151 | -0.032 | 0.045 | 0.028 | -0.013 | 0.021 | -0.103 | 0.008 | -0.022 |
| CSE1L (UniProt P55060) | -0.037 | -0.067 | -0.162 | -0.071 | 0.05 | 0.015 | 0.058 | 0.035 | -0.059 | -0.018 | -0.003 |
| CCDC9 (UniProt Q9Y3X0) | 0.021 | 0.034 | 0.121 | 0.02 | -0.088 | -0.051 | -0.069 | -0.051 | 0.021 | -0.015 | 0.115 |
| C4orf33 (UniProt Q8N1A6) | 0.152 | -0.003 | -0.218 | -0.061 | -0.156 | -0.05 | 0 | -0.126 | 0.019 | -0.063 | 0.082 |
| CCZ1 (UniProt P86791) | 0.036 | -0.072 | -0.33 (active) | -0.077 | 0.006 | 0.013 | -0.011 | 0.039 | -0.01 | -0.033 | 0.039 |
| CLSPN (UniProt Q9HAW4) | -0.015 | -0.009 | -0.003 | -0.013 | -0.048 | -0.028 | 0.026 | 0.053 | -0.062 | -0.086 | 0.057 |
| CD151 (UniProt P48509) | -0.054 | 0.139 | 0.125 | 0.024 | 0.094 | -0.025 | -0.007 | 0.031 | -0.063 | -0.009 | -0.121 |
| C15orf41 (UniProt Q9Y2V0) | -0.076 | -0.046 |  | -0.061 | -0.01 | 0.069 | 0.07 |  | 0.023 | -0.007 | 0.032 |
| CLN8 (UniProt Q9UBY8) | -0.062 | -0.002 | 0.334 | 0 | 0.058 | -0.061 | 0.064 | 0.075 |  | -0.095 | 0.022 |
